Experimental data: PubChem BioAssay (NCATS)
Inconclusive results are not listed. The source made the active and inactive calls. The call rests on the fitted dose curve; in most records, active means well fitted inhibition curve with a large enough effect; inconclusive means small, poorly fitted or top-dose-only effect; inactive means flat fitted curve, though single readings scatter.

These molecules were tested against Lysine-specific demethylase 5B (Homo sapiens) (UniProt Q9UGL1) (assay: Optimization screen for KDM5B Histone Demethylases FDH coupled qHTS against the LOPAC library (AID 1347166; further: 0% is about no effect)). Details: KDM5B demethylation, FDH-coupled NADH fluorescence (FDH is formaldehyde dehydrogenase); series mostly up to 57.5 µM; activity, negative = inhibition: at the top concentration.
Chain of Lysine-specific demethylase 5B (Homo sapiens) (Q9UGL1 whole entry, looked up): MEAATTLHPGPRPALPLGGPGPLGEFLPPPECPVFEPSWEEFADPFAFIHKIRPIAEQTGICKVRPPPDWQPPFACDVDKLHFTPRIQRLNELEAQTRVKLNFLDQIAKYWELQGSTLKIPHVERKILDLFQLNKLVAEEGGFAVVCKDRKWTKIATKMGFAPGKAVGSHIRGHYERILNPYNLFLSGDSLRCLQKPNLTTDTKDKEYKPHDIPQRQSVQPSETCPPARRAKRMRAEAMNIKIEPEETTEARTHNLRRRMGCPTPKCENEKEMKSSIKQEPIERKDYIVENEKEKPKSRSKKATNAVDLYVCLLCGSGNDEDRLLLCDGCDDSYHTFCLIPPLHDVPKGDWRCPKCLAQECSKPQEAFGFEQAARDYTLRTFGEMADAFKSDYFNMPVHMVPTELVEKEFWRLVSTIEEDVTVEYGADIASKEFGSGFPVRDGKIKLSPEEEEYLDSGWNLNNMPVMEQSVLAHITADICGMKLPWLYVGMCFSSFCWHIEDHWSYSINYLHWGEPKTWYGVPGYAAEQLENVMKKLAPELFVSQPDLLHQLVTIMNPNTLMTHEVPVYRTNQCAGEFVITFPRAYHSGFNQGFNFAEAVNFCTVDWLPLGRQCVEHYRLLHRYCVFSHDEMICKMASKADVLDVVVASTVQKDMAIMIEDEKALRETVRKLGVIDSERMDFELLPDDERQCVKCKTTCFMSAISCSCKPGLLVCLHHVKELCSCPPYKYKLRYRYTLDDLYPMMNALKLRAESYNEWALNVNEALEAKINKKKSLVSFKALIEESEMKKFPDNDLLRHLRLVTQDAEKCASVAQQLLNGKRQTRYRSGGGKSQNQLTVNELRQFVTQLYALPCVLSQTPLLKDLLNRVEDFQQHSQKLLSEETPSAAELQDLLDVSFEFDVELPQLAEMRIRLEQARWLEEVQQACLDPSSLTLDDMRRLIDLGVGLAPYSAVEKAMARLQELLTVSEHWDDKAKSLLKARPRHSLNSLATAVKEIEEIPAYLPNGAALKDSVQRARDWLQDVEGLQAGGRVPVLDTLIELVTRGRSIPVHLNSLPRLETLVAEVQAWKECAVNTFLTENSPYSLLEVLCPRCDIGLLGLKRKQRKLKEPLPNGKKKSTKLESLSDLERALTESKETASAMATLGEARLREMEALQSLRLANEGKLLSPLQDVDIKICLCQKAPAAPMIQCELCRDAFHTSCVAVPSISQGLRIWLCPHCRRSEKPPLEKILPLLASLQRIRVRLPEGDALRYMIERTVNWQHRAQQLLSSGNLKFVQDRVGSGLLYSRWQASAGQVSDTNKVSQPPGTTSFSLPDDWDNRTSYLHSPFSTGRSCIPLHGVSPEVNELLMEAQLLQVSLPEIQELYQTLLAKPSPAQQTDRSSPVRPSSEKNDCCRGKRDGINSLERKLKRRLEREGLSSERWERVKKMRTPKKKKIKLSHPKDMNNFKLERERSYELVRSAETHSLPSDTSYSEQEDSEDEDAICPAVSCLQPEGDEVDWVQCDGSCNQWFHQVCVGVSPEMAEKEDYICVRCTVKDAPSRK
How it was run: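 KDM5BDeltaAP (200nM final) in 50mM HEPES pH 7.5, 0.01% Tween-20 was preincubated with compound for 10 min at room temperature. A substrate mix of 12.5uM H3K4Me3, 25uM a-ketoglutarate, ascorbate, Fe2+, NAD+ and formaldehyde dehydrogenase was then added. NADH fluorescence (340/450 nm) was read initially and after 30 min.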

Structure (SMILES)	activity, negative = inhibition
O=c1[nH]cc(F)c(=O)[nH]1	-9.08% (inactive)
CN1C(C(=O)Nc2ccccn2)=C(O)c2ccccc2S1(=O)=O	-8.12% (inactive)
NC12CC3CC(CC(C3)C1)C2	-6.43% (inactive)
COc1ccccc1N1CCN(CC(O)COc2cccc3ccccc23)CC1 (centres undefined)	-29.4% (inactive)
OCCN1CCN(CCCN2c3ccccc3Sc3ccc(C(F)(F)F)cc32)CC1	-11.7% (inactive)
CN(C)CCCN1c2ccccc2CCc2ccc(Cl)cc21	-9.05% (inactive)
NCCc1cnc[nH]1	-9.3% (inactive)
COc1ccccc1OCCNCC(O)COc1cccc2[nH]c3ccccc3c12 (centres undefined)	-5.87% (inactive)
NCCS(=O)(=O)O	-4.21% (inactive)
O=C1N(c2ccccc2)c2ccccc2C1(Cc1ccncc1)Cc1ccncc1	-6.22% (inactive)
CCOC(=O)C(C)(C)Oc1ccc(Cl)cc1	-5.93% (inactive)
CN1CCN(CCCN2c3ccccc3Sc3ccc(Cl)cc32)CC1	-16.6% (inactive)
NS(=O)(=O)c1cc2c(cc1Cl)NCNS2(=O)=O	-7.48% (inactive)
Fc1ccc([C@@H]2CCNC[C@H]2COc2ccc3c(c2)OCO3)cc1	-4.04% (inactive)
CC[N+](CC)(CC)CCOc1cccc(OCC[N+](CC)(CC)CC)c1OCC[N+](CC)(CC)CC	-12.5% (inactive)
CC#C[C@]1(O)CC[C@H]2[C@@H]3CCC4=CC(=O)CCC4=C3[C@@H](c3ccc(N(C)C)cc3)C[C@@]21C	-10% (inactive)
COc1ccc2c(c1)c(CC(=O)O)c(C)n2C(=O)c1ccc(Cl)cc1	-8.72% (inactive)
Cn1cnc2c1c(=O)[nH]c(=O)n2C	-6.65% (inactive)
Nc1ccn([C@H]2CC[C@@H](CO)O2)c(=O)n1	0.519% (inactive)
CCc1cccc2c3c([nH]c12)C(CC)(CC(=O)O)OCC3 (centres undefined)	-5.32% (inactive)
CCC1(C)CC(=O)NC1=O (centres undefined)	-4.98% (inactive)
O=C(C1CCCCC1)N1CC(=O)N2CCc3ccccc3C2C1 (centres undefined)	1.91% (inactive)
Clc1ccccc1C(c1ccccc1)(c1ccccc1)n1ccnc1	-5.83% (inactive)
O=c1c(-c2ccc(O)cc2)coc2cc(O)cc(O)c12	-4.6% (inactive)
CCCCc1oc2ccccc2c1C(=O)c1cc(I)c(OCCN(CC)CC)c(I)c1	-17.2% (inactive)
O=C(CCCN1CCC(O)(c2ccc(Cl)cc2)CC1)c1ccc(F)cc1	-6.21% (inactive)
CC(C(=O)O)c1cccc(C(=O)c2ccccc2)c1 (centres undefined)	-3.67% (inactive)
Cc1cn([C@H]2C[C@H](N=[N+]=[N-])[C@@H](CO)O2)c(=O)[nH]c1=O	-3.43% (inactive)
CC(C)NCC(O)COc1ccc(CCOCC2CC2)cc1 (centres undefined)	-2.46% (inactive)
